# Measured values as given in PubChem BioAssay (Tox21).
# A number with no mark means an inactive call. Inconclusive results are not listed. Entries that show only a call come without a potency. Active and inactive are the calls of the source. Unless noted, the call rests on the fitted dose curve.
# How the values were obtained:
# [1] = molecular target: Thyrotropin receptor (Homo sapiens) (UniProt P16473); test: qHTS assay to identify small molecule agonists of the thyroid stimulating hormone receptor (TSHR) signaling pathway (AID 1224843); further: nearly all actives have a fitted effect of over 45% in size
# In short: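 Agonist activity read as cAMP rise via d2/cryptate HTRF competition, 1 h room-temperature detection, in HEK293 cells expressing TSHR. Fifteen-point titrations, each run in triplicate, with a 30 min room-temperature incubation beforehand.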
# [2] = qHTS assay to identify small molecule agonists of the hypoxia (HIF-1) signaling pathway - cell viability counter screen (AID 1224844); further: nearly all actives have a fitted effect of over 50% in size
# In short: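 CellTiter-Glo luminescence read-out, 30 min RT, taken in the same wells as the beta-lactamase HRE reporter assay; HRE-bla ME-180 cells, 0.5% dialyzed FBS, 17 hr compound treatment at 37C, 5% CO2.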
# [3] = qHTS assay to identify small molecule agonists of H2AX (AID 1224845; active means well fitted activation curve with a large enough effect in the signal ratio in the repeat runs, not every such curve was filed as active; the % refers to the signal ratio)
# In short: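 Phospho-H2AX Ser139 measured by HTRF (ex 320 nm; em 665 and 620 nm) after 24 hr antibody incubation. Compounds, 15 concentrations, 0.76% DMSO, were applied to CHO-K1 cells for 3hr at 37C before lysis.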
# [4] = qHTS assay to identify small molecule agonists of H2AX - cell viability counter screen (AID 1224847); further: top concentration of the series differs between compounds; nearly all actives have a fitted effect of over 30% in size
# In short: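 Compounds tested at 15 concentrations were incubated 3 hr at 37C with wild-type CHO-K1 cells; cellular ATP-based luminescence (CellTiter-Glo) indicated viability.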
# [5] = qHTS assay to identify small molecule antagonists of the estrogen related receptor (ERR) signaling pathway from Tox21 library (AID 1224848; active means well fitted curve in the direction sought with a large enough effect in the repeat runs; an effect the other way counts as inactive or inconclusive; further: nearly all actives have a fitted effect of over 50% in size)
# In short: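 Luciferase luminescence (ONE-Glo, 30 min room temperature) was the read-out. Cells of the NTP-supplied ERR line, 2,000 per well, were given 6 h at 37 C before compound addition in DMSO and 18 h exposure at 37 C.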
# [6] = qHTS assay to identify small molecule agonists of the estrogen related receptor (ERR) signaling pathway from Tox21 library (AID 1224849); conditions: ERR reporter cell line, ONE-Glo luciferase, 18 h; at 92.4 µM (top of the series) unless noted; further: nearly all actives have a fitted effect of over 15% in size
# In short: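 Luminescence readout (ONE-Glo, 30 min RT) after 18 h compound exposure at 37 C of NTP-supplied ERR reporter cells; cells were plated 6 h before compound addition by pin tool.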
# [7] = qHTS RealTime-Glo MT Cell Viability Assay in HepG2 cells - 24 hour (AID 1224867; active means well fitted curve in the direction sought with a large enough effect in the repeat runs; an effect the other way counts as inactive or inconclusive; further: nearly all actives have a fitted effect of over 50% in size)
# In short: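 HepG2 suspension premixed with RealTime-Glo reagents is plated at 600 cells per well and left 5 h at 37 C/5% CO2. Compounds in DMSO then go in, and bioluminescence reflecting viable cell number is recorded over 40 h.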
# [8] = qHTS RealTime-Glo MT Cell Viability Assay in HEK293 cells - 32 hour (AID 1224868; active means well fitted curve in the direction sought with a large enough effect in the repeat runs; an effect the other way counts as inactive or inconclusive; further: top concentration of the series differs between compounds; nearly all actives have a fitted effect of over 50% in size)
# In short: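 Reads taken at 0, 8, 16, 24, 32 and 40 h from the same wells. HEK293 cells (600/well) carried RealTime-Glo reagents from seeding, with compound added after a 5 h settle at 37 C.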
# [9] = A CellTox Green Cytotoxicity Assay to monitor cytotoxicity in HEK293 cells - 0 hour (AID 1224869; active means well fitted curve in the direction sought with a large enough effect in the repeat runs; an effect the other way counts as inactive or inconclusive; further: nearly all actives have a fitted effect of over 50% in size)
# In short: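 Read-out: fluorescence of a cell-impermeant cyanine dye staining DNA of dead cells, proportional to cytotoxicity. HEK293, 600 cells/well with reagent, compound (23 nL DMSO) added after 5 h; reads at 0, 8, 16, 24, 32, 40 h.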
# [10] = qHTS assay to identify small molecule agonists of the hypoxia (HIF-1) signaling pathway (AID 1224846; active means well fitted activation curve with a large enough effect in the signal ratio in the repeat runs, not every such curve was filed as active; the % refers to the signal ratio)
# In short: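 Beta-lactamase FRET read-out (CCF4-AM substrate) from ME-180 cells carrying an HRE-driven bla reporter, after 17 hrs compound exposure at 37C/5% CO2. Cells were seeded at 2,000 per well in 0.5% dialyzed FBS medium and preincubated 5 hrs.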
# Thyrotropin receptor (Homo sapiens), sequence (P16473 whole entry, looked up): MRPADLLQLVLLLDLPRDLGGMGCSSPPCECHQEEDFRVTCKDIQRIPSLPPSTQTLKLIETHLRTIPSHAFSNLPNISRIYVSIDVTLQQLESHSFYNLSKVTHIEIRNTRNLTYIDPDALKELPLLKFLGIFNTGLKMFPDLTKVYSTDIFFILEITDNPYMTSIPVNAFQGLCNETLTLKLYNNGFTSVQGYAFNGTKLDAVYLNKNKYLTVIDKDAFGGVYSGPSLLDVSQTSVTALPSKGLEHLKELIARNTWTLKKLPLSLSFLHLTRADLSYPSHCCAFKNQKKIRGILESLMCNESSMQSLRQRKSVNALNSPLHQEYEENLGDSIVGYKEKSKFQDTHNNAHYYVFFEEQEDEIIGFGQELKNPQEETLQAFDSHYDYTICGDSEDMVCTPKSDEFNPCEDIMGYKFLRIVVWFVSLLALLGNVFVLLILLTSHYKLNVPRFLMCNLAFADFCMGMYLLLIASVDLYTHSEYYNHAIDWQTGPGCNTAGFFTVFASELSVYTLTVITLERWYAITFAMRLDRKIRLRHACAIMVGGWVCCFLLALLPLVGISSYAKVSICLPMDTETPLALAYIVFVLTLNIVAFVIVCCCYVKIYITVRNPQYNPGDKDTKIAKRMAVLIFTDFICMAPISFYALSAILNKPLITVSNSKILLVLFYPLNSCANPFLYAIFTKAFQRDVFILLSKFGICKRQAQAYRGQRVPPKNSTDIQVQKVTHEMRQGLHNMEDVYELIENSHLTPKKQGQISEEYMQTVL
compound,measurement,setting,value
COc1ccccc1N1CCN(CCCNc2cc(=O)n(C)c(=O)n2C)CC1,Potency,[1],inactive
same,Potency,[2],inactive
same,Potency,[3],inactive
same,Potency,[4],inactive
same,Potency,[5],inactive
same,"activity change, positive = activation",[6],3.63% [at 42.5 µM]
same,Potency,[7],inactive
same,Potency,[8],inactive
same,Potency,[9],inactive
CC1=CC(=O)CC(C)(C)C1=O,Potency,[1],inactive
same,Potency,[2],inactive
same,Potency,[3],inactive
same,Potency,[4],inactive
same,Potency,[7],inactive
same,Potency,[8],inactive
CC(=O)OC(C)OC(C)=O,Potency,[1],inactive
same,Potency,[2],inactive
same,Potency,[3],inactive
same,outcome,[10],inactive
same,Potency,[4],inactive
same,Potency,[7],inactive
same,Potency,[8],inactive
same,Potency,[9],inactive
CCCCCCCCCCCCCCCCOP(=O)([O-])OCC[N+](C)(C)C,Potency,[1],inactive
same,Potency,[2],inactive
same,Potency,[3],inactive
same,Potency,[4],inactive
same,Potency,[5],inactive
same,Potency,[7],inactive
same,Potency,[8],inactive
same,Potency,[9],inactive
C[C@]12CCC(=O)C=C1CC[C@@H]1[C@@H]2CC[C@@]2(C)[C@H]1CC[C@]2(O)C(=O)CO,Potency,[1],inactive
same,Potency,[2],inactive
same,Potency,[3],inactive
same,Potency,[4],inactive
same,"activity change, positive = activation",[6],-16% [at 42.5 µM]
same,Potency,[7],inactive
same,Potency,[8],inactive
same,Potency,[9],inactive
NC(Cc1ccc(F)cc1)C(=O)O (centres undefined),activation,[1],1.31% [at 8.39 µM]
same,"activity change, negative = cytotoxicity",[2],1.08% [at 6.97 µM]
same,activation (H2AX phosphorylation),[3],-2.92% [at 14 µM]
same,"activity change, negative = cytotoxicity",[4],0.454% [at 14 µM]
same,"activity, negative = inhibition",[5],1.15% [at 8.39 µM]
same,"activity change, positive = activation",[6],0.59% [at 8.39 µM]
same,"activity change, negative = cytotoxicity",[7],-1.43% [at 6.97 µM]
same,"activity change, negative = cytotoxic",[8],-0.0847% [at 6.97 µM]
same,cytotoxicity,[9],7.03% [at 6.97 µM]
C1CSCCS1,Potency,[1],inactive
same,Potency,[2],inactive
same,Potency,[3],inactive
same,Potency,[4],inactive
same,Potency,[5],inactive
same,"activity change, positive = activation",[6],3.63%
same,Potency,[7],inactive
same,Potency,[8],inactive
same,Potency,[9],inactive
N#CSCC(=O)O,Potency,[1],inactive
same,Potency,[2],inactive
same,Potency,[3],inactive
same,Potency,[4],inactive
same,Potency,[5],inactive
same,"activity change, positive = activation",[6],4.98% [at 42.5 µM]
same,Potency,[7],inactive
same,Potency,[8],inactive
same,Potency,[9],inactive
CN1CCN(C2=Nc3ccccc3Oc3ccc(Cl)cc32)CC1,Potency,[1],inactive
same,Potency,[2],inactive
same,Potency,[3],inactive
same,Potency,[4],inactive
same,"activity change, positive = activation",[6],-21.9% [at 42.5 µM]
same,Potency,[7],inactive
same,Potency,[8],inactive
same,Potency,[9],inactive
Cc1ccsc1C(=CCCN1CCC[C@@H](C(=O)O)C1)c1sccc1C,Potency,[1],inactive
same,Potency,[2],inactive
same,Potency,[3],inactive
same,outcome,[10],inactive
same,Potency,[4],inactive
same,Potency,[7],inactive
same,Potency,[8],inactive
same,Potency,[9],inactive
CN(C)C(=O)NC1(c2ccccc2)CCN(CCC[C@]2(c3ccc(Cl)c(Cl)c3)CCCN(C(=O)c3ccccc3)C2)CC1,activation,[1],-9.82% [at 19 µM]
same,"activity change, negative = cytotoxicity",[2],-18.7% [at 15.8 µM]
same,activation (H2AX phosphorylation),[3],5.48% [at 31.6 µM]
same,activation,[10],0.323% [at 15.8 µM]
same,"activity change, negative = cytotoxicity",[4],-0.817% [at 31.6 µM]
same,"activity change, negative = cytotoxicity",[7],-9.68% [at 15.8 µM]
same,cytotoxicity,[9],-1.6% [at 15.8 µM]
O=C(C(Cl)Cl)N1CCOC12CCCCC2,Potency,[1],inactive
same,Potency,[2],inactive
same,Potency,[3],inactive
same,Potency,[4],inactive
same,Potency,[5],inactive
same,"activity change, positive = activation",[6],-5.71%
same,Potency,[7],inactive
same,Potency,[8],inactive
OC[C@H]1O[C@@H](O[C@H]2[C@H](O)[C@@H](O)[C@H](O)O[C@@H]2CO)[C@H](O)[C@@H](O)[C@H]1O,Potency,[1],inactive
same,Potency,[2],inactive
same,Potency,[3],inactive
same,Potency,[4],inactive
same,Potency,[5],inactive
same,"activity change, positive = activation",[6],4.49%
same,Potency,[7],inactive
same,Potency,[8],inactive
same,Potency,[9],inactive
CCCS(=O)c1ccc2nc(NC(=O)OC)[nH]c2c1 (centres undefined),Potency,[1],inactive
same,Potency,[2],inactive
same,Potency,[3],inactive
same,outcome,[10],inactive
same,Potency,[4],inactive
same,Potency,[7],inactive
same,Potency,[9],inactive
NCCC(O)(P(=O)(O)O)P(=O)(O)O,Potency,[1],inactive
same,Potency,[2],inactive
same,Potency,[3],inactive
same,Potency,[4],inactive
same,Potency,[5],inactive
same,"activity change, positive = activation",[6],4.61% [at 42.5 µM]
same,Potency,[7],inactive
same,Potency,[8],inactive
same,Potency,[9],inactive
Cc1ccc([N+](=O)[O-])cc1Cl,Potency,[1],inactive
same,Potency,[3],inactive
same,outcome,[10],inactive
same,Potency,[4],inactive
same,Potency,[5],inactive
same,"activity change, positive = activation",[6],14.6% (active)
same,Potency,[7],inactive
same,Potency,[8],inactive
same,Potency,[9],inactive
CCCCNc1ccc(C(=O)OCCN(CC)CC)cc1,Potency,[1],inactive
same,Potency,[2],inactive
same,outcome,[10],inactive
same,Potency,[4],inactive
same,Potency,[5],inactive
same,"activity change, positive = activation",[6],-11.3% [at 42.5 µM]
same,Potency,[7],inactive
same,Potency,[9],inactive
C[C@@H]1CN(c2c(F)c(N)c3c(=O)c(C(=O)O)cn(C4CC4)c3c2F)C[C@H](C)N1,activation,[1],4.51% [at 19 µM]
same,"activity change, negative = cytotoxicity",[2],-0.675% [at 15.8 µM]
same,activation (H2AX phosphorylation),[3],0.193% [at 31.6 µM]
same,"activity change, negative = cytotoxicity",[4],2.57% [at 31.6 µM]
same,"activity change, negative = cytotoxicity",[7],2.81% [at 15.8 µM]
same,"activity change, negative = cytotoxic",[8],-1.37% [at 15.8 µM]
same,cytotoxicity,[9],8.42% [at 15.8 µM]
CC(=O)Oc1cc(C(C)C)c(OCCN(C)C)cc1C,Potency,[1],inactive
same,Potency,[2],inactive
same,Potency,[3],inactive
same,Potency,[4],inactive
same,Potency,[7],inactive
same,Potency,[9],inactive
CCC/C=C/CO,Potency,[1],inactive
same,Potency,[2],inactive
same,Potency,[3],inactive
same,Potency,[4],inactive
same,Potency,[7],inactive
same,Potency,[8],inactive
same,Potency,[9],inactive
